From paper PMC5892938, “SARNAclust: Semi-automatic detection of RNA protein binding motifs from immunoprecipitation data”
The full ranking holds about 11,000 sequences; the median of “log2 fold change” is about 0.00022, and the highest 2% start at about 0.34. The list shows a part of the results.

biological target: GST-SBP-SLBP (stem-loop binding protein) (Homo sapiens, UniProt Q14493 1-270); assay: targeted RNA Bind-n-Seq; RBNS binding buffer: 25 mM Tris pH 7.5, 150 mM KCl, 3 mM MgCl2, 0.1% Tween, 0.5 mg/mL BSA, 1 mM DTT; 27 nM protein, 750 pM RNA pool; temperature not stated; high values mean tight binding; conditions: protein: recombinant; tags: N-terminal GST and SBP (pGEX6P1-SBP); structured_RNA
Summary of the method: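 Read counts per sequence supply the binding signal, defined as the DEseq fold change on a binary-logarithm scale. These counts came from RNA of a designed, T7-transcribed oligo pool at 750 pM that bound 27 nM of GST-SBP-tagged protein, made in Rosetta(DE3) pLysS E. coli and glutathione-purified, in RBNS binding buffer. The bound RNA was reverse transcribed with a 10-nucleotide barcoded primer, PCR-amplified and sequenced on a MiSeq with 200-cycle paired-end reads, then processed with FLASH and HISAT2 and collapsed by barcode.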

Sequence | binding signal
GGUCACGUCUCAAUCAACUCAAUCCCAGGAGUUUUCUCCUGCAAUGUCAACAGCUCGCAGUCAAG | 0.317 ± 0.214 log2 fold change
GGUCACGUCUCAAUCAACUCAAGUCCAGGAGUUUUCUCCUGCAAAGUCAACAGCUCGCAGUCAAG | 0.447 ± 0.258 log2 fold change
GGUCACGUCUCAAUCAACUCUUCUCCCAGGGAAAGCCCUGGCAAUUUCAACAGCUCGCAGUCAAG | 0.428 ± 0.307 log2 fold change
GGUCACGUCUCAAUCAACUCUUCGCCCAGGGAAAGCCCUGGUUAUUUCAACAGCUCGCAGUCAAG | 0.464 ± 0.319 log2 fold change
GGUCACGUCUCAAUCAACUCUUCUCCCAGGGAAAGCCCUGGUUAACUCAACAGCUCGCAGUCAAG | 0.335 ± 0.269 log2 fold change
GGUCACGUCUCAAUCAACUCUUCUCCCAGGGAAACCCCUGGUUAUUUCAACAGCUCGCAGUCAAG | 0.372 ± 0.273 log2 fold change
GGUCACGUCUCAAUCAACUCUAUCUCCAGGGAAAUCCCUGGCAAUGUCAACAGCUCGCAGUCAAG | 0.418 ± 0.298 log2 fold change
GGUCACGUCUCAAUCAACUCAAUCUCCAGGGAAAGCCCUGGCAAUGUCAACAGCUCGCAGUCAAG | 0.309 ± 0.299 log2 fold change
GGUCACGUCUCAAUCAACUCAAUCUCCAGGGAAAACCCUGGCAAUGUCAACAGCUCGCAGUCAAG | 0.578 ± 0.314 log2 fold change
GGUCACGUCUCAAUCAACUCUAUCUCCAGGGAAAUCCCUGGUAAACUCAACAGCUCGCAGUCAAG | 0.306 ± 0.25 log2 fold change
GGUCACGUCUCAAUCAACUCAGUCUCCAGGGAAAUCCCUGGUAUUUUCAACAGCUCGCAGUCAAG | 0.347 ± 0.308 log2 fold change
GGUCACGUCUCAAUCAACUCAGUCUCCAGGGAAAUCCCUGGCAAUCUCAACAGCUCGCAGUCAAG | 0.4 ± 0.338 log2 fold change
GGUCACGUCUCAAUCAACUCUUUCUCCAGGGAAAUCCCUGGCUAUCUCAACAGCUCGCAGUCAAG | 0.375 ± 0.236 log2 fold change
GGUCACGUCUCAAUCAACUCAUUCCCCAGGGAAACCCCUGGCUAACUCAACAGCUCGCAGUCAAG | 0.341 ± 0.323 log2 fold change
GGUCACGUCUCAAUCAACUCAUCUUCCAGGGAAAACCCUGGCUAAUUCAACAGCUCGCAGUCAAG | 0.36 ± 0.265 log2 fold change
GGUCACGUCUCAAUCAACUCAUUCGCCAGGGAAACCCCUGGGUAUUUCAACAGCUCGCAGUCAAG | 0.329 ± 0.31 log2 fold change
GGUCACGUCUCAAUCAACUCAUUUUCCAGGGAAACCCCUGGCUAAUUCAACAGCUCGCAGUCAAG | 0.348 ± 0.267 log2 fold change
GGUCACGUCUCAAUCAACUCUUCCCCCAGGGAAACCCCUGGCUAAUUCAACAGCUCGCAGUCAAG | 0.313 ± 0.254 log2 fold change
GGUCACGUCUCAAUCAACUCAUACGAGGGGGGGAAAACCCCUUUACCCUCAAACUCAACAGCUCGCAGUCAAG | 0.382 ± 0.399 log2 fold change
GGUCACGUCUCAAUCAACUCAUACGAGGGGGGGAAAACCCCUUUACCCUCAAUAUCAACAGCUCGCAGUCAAG | 0.313 ± 0.436 log2 fold change
GGUCACGUCUCAAUCAACUCAUACGAGGGGGGGAAAACCCCUUUACCCUCAAAUUCAACAGCUCGCAGUCAAG | 0.598 ± 0.45 log2 fold change
GGUCACGUCUCAAUCAACUCGCAAGAGGGGGGGAAAACCCCUUUACCCUCACAAUCAACAGCUCGCAGUCAAG | 0.536 ± 0.414 log2 fold change

Sequence | binding signal
GGUCACGUCUCAAUCAACUCACAAGAGGGGGGGAAAACCCCUUUACCCUCGUCCUCAACAGCUCGCAGUCAAG | 0.385 ± 0.429 log2 fold change
GGUCACGUCUCAAUCAACUCAUAAGAGGGGGGGAAAACCCCUUUACCCUCACACUCAACAGCUCGCAGUCAAG | 0.455 ± 0.444 log2 fold change
GGUCACGUCUCAAUCAACUCACAAGAGGGGGGGAAAACCCCUUUACCCUCACUCUCAACAGCUCGCAGUCAAG | 0.304 ± 0.385 log2 fold change
GGUCACGUCUCAAUCAACUCAGUCUCAGGAGUUUCCUCCUGCUAUUUCAACAGCUCGCAGUCAAG | 0.343 ± 0.24 log2 fold change
GGUCACGUCUCAAUCAACUCAAUCCCAGGAGUUUCCUCCUGUUUUUUCAACAGCUCGCAGUCAAG | 0.312 ± 0.215 log2 fold change
GGUCACGUCUCAAUCAACUCAUCCGCAGGAGUUUCCUCCUGGUAUUUCAACAGCUCGCAGUCAAG | 0.483 ± 0.25 log2 fold change
GGUCACGUCUCAAUCAACUCAAUCCCAGGAGUUUGCUCCUGCAUAUUCAACAGCUCGCAGUCAAG | 0.355 ± 0.208 log2 fold change
GGUCACGUCUCAAUCAACUCAUCCUCAGGAGUUUGCUCCUGCAUAUUCAACAGCUCGCAGUCAAG | 0.313 ± 0.205 log2 fold change
GGUCACGUCUCAAUCAACUCAGUCCCAGGAGUUUCCUCCUGUAAAUUCAACAGCUCGCAGUCAAG | 0.371 ± 0.28 log2 fold change
GGUCACGUCUCAAUCAACUCUUUCUCAGGAGUUUCCUCCUGCAUUUUCAACAGCUCGCAGUCAAG | 0.312 ± 0.164 log2 fold change
GGUCACGUCUCAAUCAACUCAUCCCCAGGAGUUUGCUCCUGCAUUCUCAACAGCUCGCAGUCAAG | 0.306 ± 0.225 log2 fold change
GGUCACGUCUCAAUCAACUCAUCCUCAGGAGUUUCCUCCUGCAAACUCAACAGCUCGCAGUCAAG | 0.314 ± 0.204 log2 fold change
GGUCACGUCUCAAUCAACUCAUCUCCAGGAGUUUCCUCCUGCUUUUUCAACAGCUCGCAGUCAAG | 0.328 ± 0.198 log2 fold change
GGUCACGUCUCAAUCAACUCAGUCCCAGGAGUUUUCUCCUGCUAAUUCAACAGCUCGCAGUCAAG | 0.335 ± 0.235 log2 fold change
GGUCACGUCUCAAUCAACUCAAUCUCAGGAGUUUUCUCCUGCUAUUUCAACAGCUCGCAGUCAAG | 0.339 ± 0.222 log2 fold change
GGUCACGUCUCAAUCAACUCUUAAGAGGGGGGGAAAACCCCUUUACCCUCAACGUCAACAGCUCGCAGUCAAG | 0.385 ± 0.451 log2 fold change
GGUCACGUCUCAAUCAACUCUUAAGAGGGGGGGAAAACCCCUUUACCCUCGCCAUCAACAGCUCGCAGUCAAG | 0.455 ± 0.394 log2 fold change
GGUCACGUCUCAAUCAACUCUUAAGAGGGGGGGAAAACCCCUUUACCCUCAAAAUCAACAGCUCGCAGUCAAG | 0.666 ± 0.398 log2 fold change
GGUCACGUCUCAAUCAACUCUUCUUCCAGGGAAAUCCCUGGUAAUUUCAACAGCUCGCAGUCAAG | 0.413 ± 0.238 log2 fold change
GGUCACGUCUCAAUCAACUCUUCUCCCAGGGAAAUCCCUGGUAUACUCAACAGCUCGCAGUCAAG | 0.329 ± 0.25 log2 fold change
GGUCACGUCUCAAUCAACUCAUCGCCCAGGGAAAGCCCUGGUUAAUUCAACAGCUCGCAGUCAAG | 0.329 ± 0.337 log2 fold change
GGUCACGUCUCAAUCAACUCAAUCCCCAGGGAAAUCCCUGGUAAAUUCAACAGCUCGCAGUCAAG | 0.453 ± 0.315 log2 fold change

Sequence | binding signal
GGUCACGUCUCAAUCAACUCAACUCCCAGGGAAACCCCUGGUAAAUUCAACAGCUCGCAGUCAAG | 0.307 ± 0.342 log2 fold change
GGUCACGUCUCAAUCAACUCUUCUUCCAGGGAAAUCCCUGGCAAACUCAACAGCUCGCAGUCAAG | 0.309 ± 0.268 log2 fold change
GGUCACGUCUCAAUCAACUCUUCUCCCAGGGAAAGCCCUGGUAAACUCAACAGCUCGCAGUCAAG | 0.33 ± 0.26 log2 fold change
GGUCACGUCUCAAUCAACUCAUCCCCCAGGGAAAUCCCUGGUUAAUUCAACAGCUCGCAGUCAAG | 0.368 ± 0.293 log2 fold change
GGUCACGUCUCAAUCAACUCUUCUCCCAGGGAAAUCCCUGGUAAACUCAACAGCUCGCAGUCAAG | 0.359 ± 0.267 log2 fold change
GGUCACGUCUCAAUCAACUCAAUCUCCAGGGAAAUCCCUGGCUAAUUCAACAGCUCGCAGUCAAG | 0.315 ± 0.249 log2 fold change
GGUCACGUCUCAAUCAACUCAAUCUCCAGGGAAAUCCCUGGUUAAUUCAACAGCUCGCAGUCAAG | 0.348 ± 0.266 log2 fold change
GGUCACGUCUCAAUCAACUCCUCAGAGGGGGGGAAAACCCCUUUACCCUCCUUAUCAACAGCUCGCAGUCAAG | 0.431 ± 0.416 log2 fold change
GGUCACGUCUCAAUCAACUCAUUAGAGGGGGGGAAAACCCCUUUACCCUCAUCAUCAACAGCUCGCAGUCAAG | 0.333 ± 0.443 log2 fold change
GGUCACGUCUCAAUCAACUCUAAAGAGGGGGGGAAAACCCCUUUACCCUCCUACUCAACAGCUCGCAGUCAAG | 0.315 ± 0.441 log2 fold change
GGUCACGUCUCAAUCAACUCUCAAGAGGGGGGGAAAACCCCUUUACCCUCAUUAUCAACAGCUCGCAGUCAAG | 0.622 ± 0.45 log2 fold change
GGUCACGUCUCAAUCAACUCUAAAGAGGGGGGGAAAACCCCUUUACCCUCAUCAUCAACAGCUCGCAGUCAAG | 0.394 ± 0.392 log2 fold change
GGUCACGUCUCAAUCAACUCCUCAGAGGGGGGGAAAACCCCUUUACCCUCAUUAUCAACAGCUCGCAGUCAAG | 0.4 ± 0.421 log2 fold change
GGUCACGUCUCAAUCAACUCUAUAGAGGGGGGGAAAACCCCUUUACCCUCAUCAUCAACAGCUCGCAGUCAAG | 0.306 ± 0.416 log2 fold change
GGUCACGUCUCAAUCAACUCACUAGAGGGGGGGAAAACCCCUUUACCCUCAUUAUCAACAGCUCGCAGUCAAG | 0.408 ± 0.406 log2 fold change
GGUCACGUCUCAAUCAACUCACUAGAGGGGGGGAAAACCCCUUUACCCUCAUCGUCAACAGCUCGCAGUCAAG | 0.311 ± 0.421 log2 fold change
GGUCACGUCUCAAUCAACUCCCCAGAGGGGGGGAAAACCCCUUUACCCUCAAAUUCAACAGCUCGCAGUCAAG | 0.402 ± 0.428 log2 fold change
GGUCACGUCUCAAUCAACUCCUCAGAGGGGGGGAAAACCCCUUUACCCUCCCAUUCAACAGCUCGCAGUCAAG | 0.356 ± 0.426 log2 fold change
GGUCACGUCUCAAUCAACUCCACGGAGGGGGGGAAAACCCCUUUACCCUCAAAUUCAACAGCUCGCAGUCAAG | 0.543 ± 0.46 log2 fold change
GGUCACGUCUCAAUCAACUCUCUAGAGGGGGGGAAAACCCCUUUACCCUCCCAUUCAACAGCUCGCAGUCAAG | 0.325 ± 0.44 log2 fold change
